Test results from PubChem BioAssay (NCATS).
Results filed as inconclusive are left out. Entries that show only a call come without a potency. Values without a mark were called inactive. Calls of active or inactive are those of the source. Calls follow the shape of the dose curve; as a rule, active = well fitted inhibition curve with a large enough effect; inconclusive = small, poorly fitted or top-dose-only effect; inactive = flat fitted curve, though single readings scatter.

How the values were obtained:
PC26 = test: qHTS profiling for inhibitors of Plasmodium falciparum proliferation (AID 504749); also: potency is read from the fitted curve at half-maximal effect; conditions: P. falciparum in erythrocytes, SYBR Green DNA, 72 h; series mostly up to 28.7 µM
Summary of the method: (§1)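 Each compound contacts P. falciparum-infected red blood cells for 72 h at 37 C; lysis buffer (Tris, EDTA, saponin, Triton X, SYBR Green I) is added and fluorescence measured next morning; values normalized to controls.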

PC49 = test: as above; conditions: P. falciparum in erythrocytes, SYBR Green DNA, 72 h; series mostly up to 28.7 µM
Summary of the method: as §1

SC27B = test: as above; conditions: P. falciparum in erythrocytes, SYBR Green DNA, 72 h; series mostly up to 28.7 µM
Summary of the method: as §1

TAB109 = test: as above; conditions: P. falciparum in erythrocytes, SYBR Green DNA, 72 h; series mostly up to 28.7 µM
Summary of the method: as §1

TAB113 = test: as above; conditions: P. falciparum in erythrocytes, SYBR Green DNA, 72 h; series mostly up to 28.7 µM
Summary of the method: as §1

TAB165 = test: as above; conditions: P. falciparum in erythrocytes, SYBR Green DNA, 72 h; series mostly up to 28.7 µM
Summary of the method: as §1

W2 = test: as above; conditions: P. falciparum in erythrocytes, SYBR Green DNA, 72 h; series mostly up to 28.7 µM
Summary of the method: as §1

HaCat = test: Cytotoxic Profiling of Annotated Libraries Using Quantitative High-Throughput Screening (AID 1296008); conditions: Five cell lines viability, CellTiter-Glo ATP luminescence, 48-72 h; max response: stronger effect = lower value
Summary of the method: (§2)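 Cells exposed to compounds for 48 or 72 hr at 37 degrees Celsius. Viability read as ATP-coupled luminescence with CellTiter-Glo after 10 min at room temperature.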

CRL-7250 = normal cell line; test: as above; conditions: Five cell lines viability, CellTiter-Glo ATP luminescence, 48-72 h; max response: stronger effect = lower value
Summary of the method: as §2

HEK293 = test: as above; conditions: Five cell lines viability, CellTiter-Glo ATP luminescence, 48-72 h; max response: stronger effect = lower value
Summary of the method: as §2
Also: nearly all actives have a fitted effect of over 60% in size.

Compound | Potency (PC26) | Potency (PC49) | Potency (SC27B) | Potency (TAB109) | Potency (TAB113) | Potency (TAB165) | Potency (W2) | outcome (HaCat) | max response (CRL-7250) [%] | max response (HaCat) [%] | max response (HEK293) [%]
COP(=S)(OC)SCN1C(=O)c2ccccc2C1=O | inactive | inactive | inactive | inactive | inactive | inactive | inactive | inactive | – | – | –
Clc1ccccc1N1CCNCC1 | – | – | – | – | – | – | – | inactive | – | – | –
CCCC(C)(COC(N)=O)COC(N)=O | inactive | inactive | inactive | inactive | inactive | inactive | – | – | – | – | –
O=c1oc2ccccc2c(O)c1Cc1c(O)c2ccccc2oc1=O | inactive | inactive | inactive | inactive | inactive | inactive | inactive | inactive | – | – | –
COc1ccc2c(c1)C13CCCC[C@@H]1C(C2)N(C)CC3 (some centres undefined) | – | 3550 nM (active) | – | – | inactive | – | 1200 nM (active) | – | – | – | –
O=C1Nc2ccc(Cl)cc2C(c2ccccc2Cl)=NC1O (centres undefined) | inactive | inactive | inactive | inactive | inactive | inactive | inactive | – | – | – | –
O=C1c2ccccc2C(=O)c2ccccc21 | – | inactive | – | – | – | – | 6750 nM (active) | inactive | -3.19 | – | –
O=C1Nc2ccc(Cl)cc2C(c2ccccc2)=NC1O (centres undefined) | inactive | inactive | inactive | inactive | inactive | inactive | inactive | – | – | – | –
CN1C(=O)NC(=O)C(C)(C2=CCCCC2)C1=O (centres undefined) | inactive | inactive | inactive | inactive | inactive | inactive | inactive | – | -9.98 | -13.8 | –
CC(C)=CC1C(C(=O)OCN2C(=O)C3=C(CCCC3)C2=O)C1(C)C (centres undefined) | inactive | inactive | inactive | inactive | inactive | inactive | inactive | inactive | – | – | -22.7
COP(=S)(OC)Oc1ccc(SC)c(C)c1 | – | inactive | inactive | inactive | inactive | inactive | inactive | – | -0.812 | -0.754 | –
CCOP(=S)(OCC)Oc1ccc2c(C)c(Cl)c(=O)oc2c1 | inactive | inactive | – | – | 7940 nM (active) | – | 6750 nM (active) | – | -4.21 | 0.247 | –
CN1C[C@H](C(=O)N[C@]2(C)O[C@@]3(O)[C@@H]4CCCN4C(=O)[C@H](Cc4ccccc4)N3C2=O)C=C2c3cccc4[nH]cc(c34)C[C@H]21 | 1690 nM (active) | 1580 nM (active) | 708 nM (active) | 1120 nM (active) | 794 nM (active) | 447 nM (active) | 53.6 nM (active) | – | – | – | –
Cc1nnc2n1-c1ccc(Cl)cc1C(c1ccccc1)=NC2 | inactive | inactive | inactive | – | inactive | inactive | 4780 nM (active) | – | – | – | –
C[C@@H]1CC2=CC(=O)CC[C@@H]2[C@H]2CC[C@@]3(C)[C@@H](CC[C@]3(C)O)[C@@H]21 | – | – | – | – | – | – | – | – | – | -11 | –
O=C(N/N=C/c1ccc([N+](=O)[O-])o1)c1cc([N+](=O)[O-])cc([N+](=O)[O-])c1O | – | – | 141 nM (active) | 14.1 nM (active) | 282 nM (active) | – | – | inactive | -3.2 | – | –
O=C1CN=C(c2ccccc2)c2cc([N+](=O)[O-])ccc2N1 | inactive | inactive | inactive | inactive | inactive | inactive | inactive | inactive | – | – | -13.4
CCN(CC)CCc1c[nH]c2ccccc12 | – | – | – | – | – | – | – | – | – | -3.07 | -22
CC(C)NC(C)C | inactive | – | inactive | inactive | inactive | inactive | inactive | – | 1.83 | 1.53 | –
